Compounds with a hit are over-represented: about 12% of the library has one in this group of screens.
KCC2 mod: modulators of human KCC2 chloride dependent transport | 190,000 compounds, 2.2% hits | KCC2 cells, thallium flux FluoZin-2 fluorescence | Q9H2X9 | B-score of Tl+ flux slope (higher = more flux/activation; lower = inhibition) at 10 µM;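 active = thallium flux slope and its plate-corrected score both differing from the plate sample mean at a set confidence after two filtering rounds, in either direction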;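 note: slope of fluorescence scaled to starting intensity during 10 to 20 s after thallium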
Target sequence (Q9H2X9 whole entry, looked up): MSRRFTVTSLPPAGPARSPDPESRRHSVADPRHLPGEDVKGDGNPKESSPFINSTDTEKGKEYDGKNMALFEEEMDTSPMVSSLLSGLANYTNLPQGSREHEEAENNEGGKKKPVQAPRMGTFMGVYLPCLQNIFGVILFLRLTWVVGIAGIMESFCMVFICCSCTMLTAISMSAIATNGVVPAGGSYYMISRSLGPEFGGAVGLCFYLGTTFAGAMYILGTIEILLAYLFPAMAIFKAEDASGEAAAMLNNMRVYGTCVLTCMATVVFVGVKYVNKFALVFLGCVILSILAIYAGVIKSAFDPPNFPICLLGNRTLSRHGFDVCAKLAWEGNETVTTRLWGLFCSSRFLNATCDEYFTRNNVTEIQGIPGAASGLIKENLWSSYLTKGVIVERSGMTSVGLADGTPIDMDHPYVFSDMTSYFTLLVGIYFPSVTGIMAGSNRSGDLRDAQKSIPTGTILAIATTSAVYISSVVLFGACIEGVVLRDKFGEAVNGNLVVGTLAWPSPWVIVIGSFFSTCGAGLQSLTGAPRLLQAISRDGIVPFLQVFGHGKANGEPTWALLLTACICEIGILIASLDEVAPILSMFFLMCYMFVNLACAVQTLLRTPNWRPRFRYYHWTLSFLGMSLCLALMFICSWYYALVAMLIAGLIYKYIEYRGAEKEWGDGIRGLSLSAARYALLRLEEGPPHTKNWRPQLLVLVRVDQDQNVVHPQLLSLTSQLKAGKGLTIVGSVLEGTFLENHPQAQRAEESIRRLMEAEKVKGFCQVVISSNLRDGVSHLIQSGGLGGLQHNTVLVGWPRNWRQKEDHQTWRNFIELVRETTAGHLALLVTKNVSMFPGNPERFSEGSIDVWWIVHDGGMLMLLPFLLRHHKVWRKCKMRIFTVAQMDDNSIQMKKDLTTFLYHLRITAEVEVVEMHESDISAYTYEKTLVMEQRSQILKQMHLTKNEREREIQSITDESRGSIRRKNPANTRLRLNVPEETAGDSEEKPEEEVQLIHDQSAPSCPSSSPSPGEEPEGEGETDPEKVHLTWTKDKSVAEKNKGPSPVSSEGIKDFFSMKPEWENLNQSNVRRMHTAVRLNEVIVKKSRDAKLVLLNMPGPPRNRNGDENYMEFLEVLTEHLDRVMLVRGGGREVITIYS
Lmaj promast: Leishmania major promastigote growth inhibition; Leishmania major promastigotes, resazurin fluorescence viability; inhibition, % at 10 µM; 200,000 compounds, 9% hits; AID 1063; in the data active = inhibition above about 50%;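 note: promastigotes grown with compound for 44 hours at 28 °C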
WT yeast gro inh: growth inhibition of WT yeast, mitochondrial fusion screen. mitochondrial fusion phenotypic screen, WT strain. 190,000 compounds, 2.1% hits. inhibition, % at 10 µM; in the data active = inhibition above about 58%; tested in S. cerevisiae
Ins promoter up: MIN6 insulin promoter up-regulation; 190,000 compounds, 0.3% hits; z-score at 5 µM; MIN6 insulin promoter-GFP reporter, high-content imaging; hits give high values; AID 1625;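 active = z-score above 3 at 5 µM with at least 500 cells counted in the well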
INS promoter inh: TRM-6 insulin promoter activity inhibition. TRM-6 cells (human fetal islet line), insulin promoter-eGFP reporter, imaging; reporter expression induced with tamoxifen. inhibition, % at 2 µM. 130,000 compounds, 0.9% hits;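 active = inhibition above the mean plus 3 SD, with well images judged a real hit on visual review, cut at about 60% in these data, passing the limit was not always enough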
ROMK primary: human ROMK K+ channel modulation, primary screen. P48048. Tet-inducible ROMK, thallium flux fluorescence; actives lie on both sides. B-score at 10 µM. 130,000 compounds, 2% hits;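 active = signal ratio slope over the read window, or its plate-corrected B-score, at least 3 SD from the plate mean, either direction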;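 note: B-score of the F/F0 ratio slope over 7 to 12 s after thallium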
Hits are given with their value; - = inactive; ? = inconclusive; . = no result given.

SMILES | KCC2 mod | Lmaj promast | WT yeast gro inh | Ins promoter up | INS promoter inh | ROMK primary
COc1ccccc1N1CCN(S(=O)(=O)Cc2ccccc2Cl)CC1 | - | - | - | - | 88.9 | -
O=C(Nc1ccc2nc3n(c(=O)c2c1)CCCC3)c1cccc([N+](=O)[O-])c1 | - | - | - | - | - | .
COc1ccc(S(=O)(=O)NCC(c2cccnc2)N2CCN(c3ccccc3OC)CC2)cc1C (centres undefined) | . | 98 | - | - | - | -
O=C(NNC(=O)c1sccc1-n1cccc1)c1ccc(Cl)cc1 | 15 | - | - | - | - | .
CCCCCCNC(=O)c1c(N)n(/N=C/c2ccco2)c2nc3ccccc3nc12 | - | - | . | . | - | .
CCOC(=O)C1=C(N)c2ccccc2CC1C1CCCC1 (centres undefined) | - | . | . | - | . | -
O=C(CSc1cccc[n+]1[O-])Nc1cc(S(=O)(=O)N2CCOCC2)ccc1Cl | - | 67.9 | - | - | - | -
O=C(c1cc(-c2ccccn2)nc2c(Cl)cccc12)N1CCN(S(=O)(=O)c2ccccc2)CC1 | - | 81 | - | - | - | -
CC1CC(=O)N(c2ccc(N(C)Cc3ccccc3)c([N+](=O)[O-])c2)C1=O (centres undefined) | - | - | - | - | - | -
CCOc1cc(/C=C2\CCC/C(=C\c3cc(Cl)c(O)c(OCC)c3)C2=O)cc(Cl)c1O | - | 93 | - | - | - | .
Fc1cccc2sc(Nc3nc4cc5c(cc4s3)OCCO5)nc12 | 11 | - | - | - | - | -
COC(=O)C(Cc1ccccc1)NC(=O)COc1ccc(C(C)(C)C)cc1 (centres undefined) | - | - | - | - | - | .
N#CC1=C(N)OC2=C(C(=O)CCC2)C1CCc1ccccc1 (centres undefined) | . | - | - | - | - | -
CCCN1CCC2(CC1)C(C#N)=C(N)Oc1c2sc2nc(C)cc(C)c12 | . | 52 | - | - | - | .
Nc1nc(Nc2ccc(Cl)cc2)nc2ccccc12 | - | 93 | . | . | - | -
Cc1ccccc1NC(=O)c1cc(C(=O)c2cc(Cl)ccc2O)cn(-c2ccccc2C)c1=O | - | 61 | - | - | - | -
Cc1cc(=O)[nH]c2c(C)c(Cl)ccc12 | . | - | - | - | . | .
Cc1ccc(-n2cc[nH]c2=S)cc1C | - | - | - | - | - | .
O=C(CSc1nc2ccccc2o1)N1c2ccccc2Sc2ccccc21 | - | 82 | - | - | - | -
O=C(Cc1c(Sc2ccccc2)c2ccccc2n1Cc1ccccc1)NCCO | - | 58 | - | - | - | -
CCCCCCCCOC(=O)c1ccc(N)cc1 | - | - | - | . | - | -
O=C(CN1CCN(CC(=O)Nc2ccccn2)CC1)Nc1ccccn1 | -4.34 | - | - | - | - | .
Cc1ccc(CN(C)C(=O)c2ccccc2Oc2ccccc2)o1 | - | - | - | - | - | .
COc1ccc(C(C(=O)NC2CCCCC2)N(C(=O)CCCC(=O)Nc2ccccn2)c2ccc3c(c2)OCCO3)cc1 (centres undefined) | . | - | - | . | - | .
COc1ccc(C(C[N+](=O)[O-])c2c(-c3ccccc3)cc3ccccn23)c(OC)c1 (centres undefined) | - | 100 | - | - | - | -
SMILES | KCC2 mod | Lmaj promast | WT yeast gro inh | Ins promoter up | INS promoter inh | ROMK primary
Cc1ccc(OCC(=O)NNC(=O)c2ccoc2C)c(Br)c1 | - | 72 | - | - | - | -
O=C(O)c1cc(-c2ccc(/C=N/N3C(=O)C4C5C=CC(C6CC56)C4C3=O)o2)ccc1Cl (centres undefined) | - | - | - | - | - | .
CC(C)CC(c1nnnn1C(C)(C)C)N1CCN(Cc2ccccc2)CC1 (centres undefined) | - | - | - | - | - | .
Cc1cccc2sc(N(CCCN(C)C)C(=O)COc3ccc(Cl)cc3)nc12 | - | - | 89.7 | - | - | -
CC1(C)CC(=O)C2=C(C1)C(c1cn(-c3ccccc3)nc1-c1ccccc1)C(C#N)=C(N)O2 (centres undefined) | - | 79 | - | - | . | .
COc1cc(OC)cc(C(=O)Nc2cccc(C(C)=O)c2)c1 | - | - | - | 3.5 | - | -
O=C(CSc1nc2cc(Cl)ccc2o1)NCCc1ccccc1 | - | - | 68 | - | - | .
Cn1c(=O)c2ncn(CC(=O)NCCOCc3ccccc3Cl)c2n(C)c1=O | - | - | - | - | - | -
CCS(CC)=NS(=O)(=O)c1ccc(NC(C)=O)cc1 | . | - | - | . | - | .
Cc1ccc(C(C(=O)NC2CCCCC2)N(C(=O)Cc2c[nH]c3ccccc23)c2ccccc2)o1 (centres undefined) | . | - | - | . | - | .
O=c1[nH]c(=O)n(CCO)c2nnn(Cc3ccccc3)c12 | - | - | - | - | . | -
Cc1ccc(NS(=O)(=O)c2cc(C(=O)NCCSC3CCCCC3)ccc2C)cc1 | . | 79 | - | - | - | .
O=C(Nc1nnc(-c2cccs2)s1)C1CC1 | - | - | - | - | ? | -

Screening data deposited in PubChem by several laboratories.
